# FLuc modulator: firefly luciferase modulation, counter-screen for miR-21 project. P08659. purified FLuc, Km substrates, luminescence inhibition. Potency, µM (titrated, usually from 57.5 µM), for inactives: at the highest dose activity change, negative = inhibition, actives largely listed as inhibitors. hit rate 6.9% among 360,000. AID 588342;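 note: plate controls were vehicle for no effect and reference inhibitor for full effect; nearly all actives have a fitted effect of over 55% in size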
# Target sequence (P08659 whole entry, looked up): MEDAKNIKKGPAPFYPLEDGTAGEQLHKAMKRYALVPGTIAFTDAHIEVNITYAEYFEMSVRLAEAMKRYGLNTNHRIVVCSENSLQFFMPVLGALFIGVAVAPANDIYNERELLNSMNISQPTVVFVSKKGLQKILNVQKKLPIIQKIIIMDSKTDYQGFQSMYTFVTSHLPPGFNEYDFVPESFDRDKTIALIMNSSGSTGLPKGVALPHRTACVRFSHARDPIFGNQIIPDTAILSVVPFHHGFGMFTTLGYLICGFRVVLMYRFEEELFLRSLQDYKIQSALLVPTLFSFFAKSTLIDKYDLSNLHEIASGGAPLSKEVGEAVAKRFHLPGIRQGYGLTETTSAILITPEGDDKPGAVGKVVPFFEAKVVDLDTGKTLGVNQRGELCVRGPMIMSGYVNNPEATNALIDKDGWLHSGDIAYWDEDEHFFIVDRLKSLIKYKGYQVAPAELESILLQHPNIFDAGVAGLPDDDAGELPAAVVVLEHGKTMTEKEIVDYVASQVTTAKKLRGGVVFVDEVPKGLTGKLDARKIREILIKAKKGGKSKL
#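 Biochemical qHTS of compounds, final roughly 60 µM downward over six points, against 10 nM purified firefly luciferase using Km concentrations of substrates (10 uM D-luciferin, 10 uM ATP) in Tris acetate pH 7.5 buffer; luminescence output.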
# NPC1 prom act: activators of NPC1 promoter | Huh7 NPC1 promoter luciferase reporter, 24 h | hit rate 2.4% among 320,000 | Potency, µM (doses to about 9.22 µM), inactives show at the highest dose activation, hits mostly activators | AID 485313; note: % of control where 0% means no effect; nearly all actives have a fitted effect of over 60% in size
#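 Luciferase expression driven by the NPC1 promoter was measured in stably transfected Huh7 cells after a 24 h compound incubation, using a luciferase reagent and a luminescence read.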
# Rab9 prom act: activators of Rab9 promoter | AID 485297 | Potency, µM (top dose mostly 9.22 µM), inactives show at the highest dose activation, negative = inhibition, most hits filed as activators | hit rate 2.8% among 320,000 | Huh7 Rab9 promoter-luciferase reporter, luminescence, 24 h; note: % of control where 0% means no effect; nearly all actives have a fitted effect of over 60% in size
#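 Quantitative HTS format; Huh7 Rab9-luciferase reporter cells (1500/well) receive compound 2 h post-plating, incubate 24 h at 37 °C, then get luciferase reagent for 10 min before luminescence reading.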
# ELG1 genotoxic: inducers of genotoxicity in HEK293T ELG1-luciferase cells. hit rate 1.3% among 330,000. AID 504466. Potency, µM (titrated, usually from 46 µM), inactives show at the highest dose activity change, positive = activation, hits mostly activators. HEK293T ELG1-luciferase reporter, luminescence, 16 h; note: % of control where 0% means no effect; nearly all actives have a fitted effect of over 60% in size
#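 16 hr compound incubation (37 °C, 5% CO2) of HEK293T cells carrying luciferase-tagged ELG1; luciferase then measured by ONE-Glo luminescence after 30 min at RT.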
# ELG1 repair inh: inhibitors of ELG1-dependent DNA repair in HEK293T cells; hit rate 2.3% among 330,000; HEK293T ELG1-luciferase reporter, luminescence, 16 h; DNA damage induced by 5-fluorouridine; Potency, µM (series often up to 46.1 µM), inactives show at the highest dose activity change, negative = inhibition, hits mostly inhibitors; AID 504467; note: % is set by controls: 0 for no effect and ±100 for the full control effect; nearly all actives have a fitted effect of over 55% in size
#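 Overnight (16 hr) co-exposure of 2,000 cells/well to 5-fluorouridine and compound at 37 °C preceded detection. Luciferase was quantified via ONE-Glo luminescence; loss of signal denotes inhibition.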
# SMN2 splice enh: SMN2 splice variant enhancement. HEK293 SMN2-luciferase splicing reporter, luminescence, 30-36 h. Potency, µM (series often up to 46.1 µM), for the others: at the top dose activity change, positive = activation, hits mostly activators. hit rate 2.8% among 210,000. AID 1458; note: % of control where 0% means no effect; nearly all actives have a fitted effect of over 55% in size
#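 qHTS luciferase splicing reporter: luminescence rises when SMN2 exon 7 is included in transfected HEK293 cells. Compound exposure lasted 30-36 h at 37C, with 4.5 mM final sodium butyrate as control, followed by a ONE-Glo read.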
# An asterisk follows results filed as active; ? = inconclusive; . = no result given; [ ] = dose if it differs, or a comment. Shown are actives, neighbours in structure and some others; about 9.4% of the full set was active somewhere. Calls come from the whole dose curve; as a rule, active = well fitted curve in the direction sought with a large enough effect; inconclusive = small, poorly fitted or top-dose-only effect, or another doubt; inactive = no such curve, though single readings can be large; an effect the other way counts as inactive or inconclusive. Potency is the fitted concentration of half-maximal effect.
SMILES,FLuc modulator,NPC1 prom act,Rab9 prom act,ELG1 genotoxic,ELG1 repair inh,SMN2 splice enh
COc1ccc(/C=C/C2=C[C@]3(C)C[C@]2(C)[C@H](c2ccc(OC)cc2)CC3=O)cc1,.,.,.,.,.,9%
COc1ccc(/C=N/Nc2nonc2N)c(OC)c1,?,3%,1%,10%,30%,12%
CCOC(=O)c1ccc(NC(=O)C2CCN(S(=O)(=O)Cc3ccccc3)CC2)cc1,3%,.,.,.,.,.
Cc1ccc(NC(=O)c2ccc3c(c2)OCO3)cc1S(=O)(=O)N1CCOCC1,.,0%,14%,-2%,18µM*,.
COc1ccccc1C(=O)Nc1ccc(N2CCN(S(C)(=O)=O)CC2)cc1,?,25%,?,9.2µM*,?,?
Oc1ccccc1-c1nnc(COc2ccccc2)o1,15µM*,8%,4%,?,?,-4%
Cc1ccc(NC(=O)C(Cc2ccccc2)N2Cc3ccccc3C2=O)cc1Cl (stereo not drawn),0%,.,.,.,.,.
CCOC(=O)C1CCN(C(=O)C2CCN(c3nc4ccc(OC)cc4s3)CC2)CC1,15µM*,-8%,-11%,-10%,-7%,-45%
Cc1nc(-c2coc3c(O)c(O)ccc3c2=O)cs1,.,.,.,.,.,22µM*
COc1cccc(N2CCN(C(=O)CCCn3c(=O)[nH]c4ccc(Br)cc4c3=O)CC2)c1,-13%,.,.,.,.,-16%
CC(=O)N=C1SC2CS(=O)(=O)CC2N1Cc1ccc(C)cc1 (stereo not drawn),-1%,1%,-3%,-2%,26%,.
NNC(=O)c1cc2c(s1)CCCCCC2,?,-3%,8%,-2%,-5%,-8%
COc1ccc(-c2csc3ncnc(Sc4nnnn4C)c23)cc1,.,.,.,-8%,?,.
Cc1nc2c(ccc3nc(NC(=O)c4ccc5c(c4)OCCO5)sc32)s1,0.21µM*,0.32µM*,0.71µM*,?,?,?
COc1cccc(/C=N/Nc2ncnc3scc(-c4ccccc4)c23)c1O,21µM*,-9%,-26%,-3%,7.3µM*,-75%
CC1CCN(C(=O)c2ccc3c(c2)OCCO3)CC1,?,26%,25%,?,?,?
Cn1c(=O)c2c(nc(NCc3ccccc3)n2Cc2ccc(Cl)c(Cl)c2)n(C)c1=O,0%,.,.,.,.,-5%
CCN1C(=O)/C(=C/C=C2/Sc3ccccc3N2CCO)SC1=S,-15%,0%,1%,11%,0%,-48%
CC(=O)c1ccc(S(=O)(=O)Nc2ccc(-c3ccc(N4CCCCC4)nn3)cc2)cc1,8.5µM*,.,.,.,.,.
COc1cc2c(cc1NC(=O)C(C)OC(=O)C1CC(=O)N(Cc3ccco3)C1)oc1ccccc12 (stereo not drawn),?,?,?,21µM*,?,24%
COc1ccc(-n2c(N)c(C(=O)NCc3ccco3)sc2=S)cc1,-2%,-1%,4.5µM*,?,7%,-2%
CC(=O)Nc1c(C(=O)Nc2ccccc2F)oc2ccccc12,-3%,.,.,.,.,9%
CCOc1ccc2nc(NC(=O)C(CC)Sc3nc(C)cc(=O)[nH]3)sc2c1 (stereo not drawn),24µM*,28%,?,?,?,36%
COc1cccc([C@@H]2Oc3ccc(Br)cc3C(=O)[C@H]2OC(=O)NCCOc2ccccc2)c1,.,.,.,.,.,3%
CCCCCCn1cnc2c(oc3nc4c(cc32)CCCC4)c1=O,?,?,3.2µM*,14%,?,11µM*
SMILES,FLuc modulator,NPC1 prom act,Rab9 prom act,ELG1 genotoxic,ELG1 repair inh,SMN2 splice enh
Cc1cc(C)cc(OCC(=O)Nc2cccc(-c3nc4ccccc4[nH]3)c2)c1,11µM*,.,.,.,.,17%
c1c2c(cc3sc(N4CCCCC4)nc13)OCO2,0.67µM*,0.4µM*,0.32µM*,?,?,3.2µM*
CCOc1ccc(/C=C2/SC(=S)N(CCC(=O)Nc3ccc(C(=O)O)cc3)C2=O)cc1,1.2µM*,1%,0%,?,6%,.
Nc1c(-c2ccccc2)cnn1-c1ccccc1,11µM*,3.2µM*,3.5µM*,?,?,.
Cc1ccc2c(c1)N(C(=O)N1CCC(C(=O)NCc3cccc(Br)c3)CC1)CCO2,-18%,.,.,.,.,.
O=[N+]([O-])c1cc2c(cc1CN1CCN(c3ccccc3)CC1)OCO2,?,20%,18%,9%,?,.
O=C(Cc1noc2ccccc12)Nc1ccccn1,?,?,?,17%,?,10µM*
c1ccc2c(c1)Nc1ccncc1S2,-9%,18%,-11%,-5%,18µM*,.
Cc1cc(=O)[nH]c2c1c(-c1ccccc1)nn2C,2%,-3%,-6%,5%,?,.
Cc1c(Cl)ccc2c(C(=O)NCCN3CCCCC3)cc(-c3ccccn3)nc12,-1%,-11%,-4%,?,?,-23%
CCOC(=O)c1nc2sc3c(c2c(=O)[nH]1)CCC(C)C3 (stereo not drawn),17µM*,-5%,-2%,1%,9%,.
Oc1ccc(Nc2nc(-c3ccc4ccccc4c3)cs2)cc1,1.1µM*,?,?,?,?,25%
O=C(COC(=O)c1cccnc1Cl)c1ccc2c(c1)OCCO2,0.11µM*,24%,4.5µM*,-3%,?,-1%
COC(=O)c1ccc(C2=NOC(C)(c3sc(-c4ccccc4)nc3C)C2)cc1 (stereo not drawn),?,2%,0%,4%,15%,.
COc1cccc(/C=N/NC(=O)CCCc2ccc(OC)c(C)c2)c1,19µM*,-1%,-2%,-1%,-14%,-16%
Oc1c(C(Nc2nc3ccccc3s2)c2ccco2)ccc2cccnc12 (stereo not drawn),15µM*,-1%,4%,18µM*,?,-99%
CCC1CN(C(=O)N2CCC(C(=O)NCc3cccc(C)c3)CC2)c2ccccc2O1 (stereo not drawn),0%,.,.,.,.,.
CC(C)(C)C(=O)Nc1cc2nn(-c3ccccc3)nc2cc1Cl,0.076µM*,-13%,-16%,?,?,-95%
Cc1ccc(NC2=Nc3ccccc3CC2)cc1,1.9µM*,0.4µM*,0.4µM*,0.73µM*,?,12%
COc1ccc(N2C(=S)NC3N2C(=S)NC3(C)c2ccccc2)cc1 (stereo not drawn),?,29%,4µM*,?,0%,?
CCCC(=O)Nc1nnc(S(=O)(=O)N2CCCC2)s1,-1%,-9%,-1%,-1%,5%,.
C=CCC(C)(O)c1ccc(OC)cc1 (stereo not drawn),.,.,.,.,.,-2%
O=C(c1ccc(C(F)(F)F)cc1)N1CCC(c2noc(-c3ccc(S(=O)(=O)N4CCCC4)cc3)n2)CC1,5%,.,.,.,.,-2%
C#C[C@]1(O)CCC2C3CCC4=Cc5oncc5C[C@@]4(C)C3CC[C@@]21C (stereo partly drawn),.,.,.,.,.,-12%
CC(=O)N1CCCC1c1nc2ccccc2n1Cc1c(F)cccc1Cl (stereo not drawn),-11%,.,.,.,.,.
